Values joined by “and” are separate entries in the source; they are usually repeats but may differ in a detail not shown here. Identical values can stand only once. Screen size: about 420,000 compounds; about 64,000 (15%) were called active. About 27% were inconclusive and are not listed. The call rests on the fitted dose curve; in most records, active means well fitted inhibition curve with a large enough effect; inconclusive means small, poorly fitted or top-dose-only effect; inactive means flat fitted curve, though single readings scatter. Only a sample is shown. Where a call stands in place of a potency, no number is given.
Potency means the concentration at half of the fitted maximal effect.

The experiment can be described thus: qHTS for Inhibitors of human tyrosyl-DNA phosphodiesterase 1 (TDP1): qHTS in cells in absence of CPT. Further: nearly all actives have a fitted effect of over 55% in size. The settings on record: DT40 Tdp1-/- hTDP1 cells, no CPT, ATP luminescence, 48 h; activity change, negative = growth inhibition: at 46.2 µM (top of the series). An outline of the steps: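 Chicken DT40 Tdp1-/- cells complemented with human TDP1, screened without camptothecin (DMSO vehicle only), 400 cells/well. Compounds pin-transferred, cells incubated at 37 °C for at least 48 hr. Growth read as ATP-dependent luminescence (CellTiter-Glo, 30 min at RT).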
On the technique in general: Quantitative high-throughput screening tests each substance at several concentrations.
With `CN(C(=O)c1cccc(OC2CCN(S(=O)(=O)N(C)C)CC2)c1)C1CCOC1` (stereo not given), the Potency entry was “inactive”. As for `COc1ccccc1-n1nnnc1S(=O)(=O)Cc1ccc(Cl)cc1`, the Potency is 6.51 µM (active). As for `COc1ccccc1Nc1nnc(SC(C)C(=O)NC2CC2)s1` (stereo not given), the Potency result was “inactive”. The same measure for `CC(C)[C@H](NC(=O)N1CCn2c1nc1ccccc12)C(=O)NC1CC1`: “inactive”; for `CN1CCN(c2ccc(S(=O)(=O)Nc3ccccc3)cc2[N+](=O)[O-])CC1`: 9.2 µM (active); for `COc1cc(N/C=C2\CC(=O)NC(C)=C2C#N)cc(OC)c1OC`: 25.9 µM (active). The same measure for `CC(OC(=O)c1ccc(-n2cnnn2)cc1)C(=O)NCc1ccccc1` (stereo not given): “inactive”.

In the case of `Cc1cccc(NC(=O)Cc2ccc(Br)cc2)n1`, the Potency result was “inactive”. On to `CC(OC(=O)c1cc2ccccc2[nH]1)C(=O)N(C)c1ccccc1` (stereo not given), for which the Potency entry was “inactive”. The same measure for `CC(C)C[C@H]1CNC(=S)N1C[C@H]1CCCN1C[C@H](Cc1ccc(O)cc1)N1C[C@H](Cc2ccc(O)cc2)N(CC2CCCCC2)C1=S`: 25.9 µM (active); for `Fc1cccc(Cl)c1CSc1ccc(-c2ccco2)nn1`: “inactive”; for `Cc1ccc2[nH]c3c(=O)n(CC(=O)NCCc4ccc(Cl)cc4)ncc3c2c1`: “inactive”.

`CC1(C(=O)NCc2ccccc2)CSCC(=O)N1CCCn1ccnc1` (stereo not given): the Potency result is “inactive”. The value for `Cc1cc(C)n(CC(O)CN(c2ccccc2)S(=O)(=O)c2ccc3ccccc3c2)n1` (stereo not given) was 23.1 µM (active); that for `CCC(Oc1ccccc1C)C(=O)Nc1ccc(S(=O)(=O)Nc2cc(C)on2)cc1` (stereo not given) was “inactive”; that for `COc1cc(/C=C2/C(=O)NN(c3ccc(F)cc3)C2=O)cc([N+](=O)[O-])c1O` was “inactive”. In the case of `O=C(Nc1ccccc1Cl)N1CCN(c2ccc3nncn3n2)CC1`, the Potency result is “inactive”. Regarding `O=C1[C@@H]2C(Cc3ccc(O)cc3)NC3(C(=O)Nc4ccc(F)cc43)[C@@H]2C(=O)N1c1ccc(F)cc1` (stereo not given in full), the Potency result is “inactive”. The same measure for `CC(C)(C)C(=O)Nc1c(Br)c(C2CC2)nn1-c1ccccc1`: “inactive”; for `COc1cc(C(=O)Nc2ncccc2C)ccc1OCC(=O)N1CCOCC1`: “inactive”; for `Cc1cccc(OCC(=O)NC2CC(C)(C)NC(C)(C)C2)c1`: “inactive”. `COCCn1cnnc1SCC(=O)Nc1cccc(S(=O)(=O)N2CCCCC2)c1`: the Potency result is “inactive”.

Take `CCOC(=O)c1c(C2CC2)csc1NC(=O)CSCc1c(C)noc1C`: the Potency entry is “inactive”.

In the case of `COCCn1c(SCC(=O)Nc2nc(C)cs2)nnc1C(C)C`, the Potency result was “inactive”. Take `COc1cc2c(cc1OC)[C@@H](Cc1cc(OC)c(OC)c(OC)c1)[N+](C)(CCCOC(=O)CC/C=C/CCC(=O)OCCC[N+]1(C)CCc3cc(OC)c(OC)cc3[C@H]1Cc1cc(OC)c(OC)c(OC)c1)CC2` (stereo not given in full): the Potency result was “inactive”.

On to `Cc1csc2ncc(C(=O)N(Cc3ccccc3)c3ccccn3)c(=O)n12`, for which the Potency entry was “inactive”.

As for `COC(=O)[C@@]12C[C@@H](CC(=O)NCCCCc3ccccc3)C(=O)N(CCc3ccc(OC)c(OC)c3)C1=CCC(C)(C)C2`, the Potency was 20.6 µM (active).

With `Cc1ccc2c(c1)C1CN(C)CCC1N2C(=S)Nc1ccc(Cl)cc1Cl` (stereo not given), the Potency entry was “inactive”. Turning to `Cc1ccc(C)c(NC(=O)c2ccc3nccnc3c2)c1`, the Potency entry was “inactive”. The same measure for `COCCCN(C(=O)CSCc1ccc(C)cc1)c1c(N)n(Cc2ccccc2)c(=O)[nH]c1=O`: “inactive”; for `COc1cc(CN(C(=O)c2ccccc2Br)c2ccccn2)cc(OC)c1OC`: 13 µM (active). Consider `COc1cccc(NC(=O)CN(C)CC(=O)Nc2ccc3c(c2)CCC3)c1`, for which the Potency entry is “inactive”. Turning to `COc1cc2nc(N3CCN(C(=O)[C@@H]4CCCO4)CC3)nc(N)c2cc1OC`, the Potency result is “inactive”.

As for `O=C(Nc1cccc(S(=O)(=O)NC2=NCCC2)c1)c1ccc(F)cc1F`, the Potency entry is “inactive”. On to `COC(=O)c1ccc(CSc2nncn2N)cc1`, for which the Potency result is “inactive”. Take `O=C(Nc1nnc(S(=O)(=O)N2CCCCCC2)s1)c1cccc(Br)c1`: the Potency is 4.61 µM (active) and 20.6 µM (active).

With `CCOc1ccc(NC(=O)c2cc(C)nc3ccccc23)cc1`, the Potency result was “inactive”. The same measure for `CCCCN(C(=O)C1=NN(c2cc(C)ccc2C)C(=O)CC1)c1c(N)n(CCC)c(=O)[nH]c1=O`: “inactive”; for `O=C1COc2ccc(S(=O)(=O)Nc3ccc(OC(F)(F)F)cc3)cc2N1`: “inactive”; for `COc1ccc(CNC(=O)C2CCN(C(=O)c3ccccc3)CC2)cc1`: “inactive”. With `CC1CCCCC1NC(=O)/C(C#N)=C/C=C/c1ccccc1[N+](=O)[O-]` (stereo not given), the Potency was 9.2 µM (active). Consider `Cc1ccc(C(=O)O)cc1N1C(=O)CCCC1=O`, for which the Potency result was “inactive”. Turning to `O=C(c1ccco1)N1CCC[C@@]2(CCN(Cc3nccs3)C2)C1`, the Potency entry was “inactive”.

In the case of `COC(=O)CN(c1cccc(C(C)=O)c1)S(C)(=O)=O`, the Potency result was “inactive”. In the case of `Nc1cc(=O)n(Cc2ccccc2)c(=O)n1Cc1ccccc1`, the Potency result is “inactive”. In the case of `CC(=O)Nc1ccc(CC#N)cc1`, the Potency result was “inactive”. Turning to `O=C(Nc1ccc2c(c1)C(=O)OC2)Nc1cccc2ccccc12`, the Potency result is “inactive”. For the compound `N[C@H](C(=O)O)c1ccc(C(=O)O)c(O)c1`, the Potency entry was “inactive”. With `CCOc1ccc(CCN2C(=O)C(=O)N([C@@H](CC(C)C)CN3CCC[C@H]3CN3C(=O)C(=O)NC[C@@H]3Cc3ccccc3)C[C@@H]2CC(C)C)cc1`, the Potency result was “inactive”. For the compound `O=C(NCc1cccnc1)c1cc(C2CCCN(C(=O)C3CCCCC3)C2)on1` (stereo not given), the Potency entry was “inactive”. Take `COc1cc2nc(N3CCCN(C)CC3)nc(NC(C)C)c2cc1OC`: the Potency was 12.6 µM (active). On to `C/C=C/C1=C(C(=O)O)N2C(=O)[C@@H](NC(=O)[C@H](N)c3ccc(O)cc3)[C@H]2SC1`, for which the Potency entry is “inactive”.

`COc1ccc(Cl)cc1C=CC=Nc1ccc(S(N)(=O)=O)cc1`: the Potency is 16.4 µM (active). The same measure for `CCN(CC(=O)NCc1ccco1)S(=O)(=O)c1ccc(F)cc1`: “inactive”; for `CC1(C)CC(=O)C=C(N2CCCC2)C1`: “inactive”. The value for `COc1ccc2c(CC(=O)N3CCc4cc(OC)c(OC)cc4C3)coc2c1` was “inactive”; that for `O=c1cnnc(Nc2ccccc2F)[nH]1` was “inactive”; that for `Cc1cc(C(=O)N/N=C/c2ccc(O)c([N+](=O)[O-])c2)c(C)n1-c1ccc(F)cc1` was “inactive”. Regarding `Cn1c(-c2ccc(C(=O)c3ccccc3)s2)nc2ccccc21`, the Potency entry was “inactive”. For `Cc1ccccc1NC(=O)C(C)OC(=O)CCC(=O)N(CC(C)C)c1c(N)n(CC(C)C)c(=O)[nH]c1=O` (stereo not given), the Potency result was “inactive”.

As to `CCOC(=O)c1ccc(NC(=O)CNC(=O)c2ccco2)cc1`, the Potency entry is “inactive”. On to `Cc1ccc2oc(C(=O)Nc3ccc(S(=O)(=O)N4CCCCCC4)cc3)cc(=O)c2c1`, for which the Potency entry was “inactive”.

As for `CCCCNc1nc2c(c(=O)n(C)c(=O)n2C)n1Cc1cccc(OC)c1`, the Potency is 1.84 µM (active). In the case of `c1ccc(C2CNCc3c2ccc2ccccc32)cc1` (stereo not given), the Potency is 16.4 µM (active). As to `COc1ccc(Nc2cc(=O)n(-c3ccccc3)c3c2c(=O)n(C)c(=O)n3C)cc1`, the Potency result was “inactive”.

The values are drawn from PubChem BioAssay AID686978 (National Center for Advancing Translational Sciences (NCATS), 2013).
